What all share (experiment): PBM binding z-score (relative to random genomic background probes); higher = stronger binding; sequences stand for … in GC…GCGATTGACAGCGTAGAATGAAGG
Experiment [1] has as its system FXR:RXRa (NR concentration 270 nM, RXRa partner concentration 90 nM). Put shortly: (§1)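 Each nuclear receptor dimer, without ligand, was incubated for 1 h on custom Agilent 4×180K protein-binding microarrays. Binding was detected with antibodies against each partner (one per run), and scanned fluorescence was regression-normalized. The binding z-scores are referenced to random human genomic background probes.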

Experiment [2] concerns LXRa:RXRa (NR concentration 270 nM, RXRa partner concentration 90 nM). Put shortly: as §1
Experiment [3] has as its system LXRa homodimer (NR concentration 270 nM). Put shortly:
as §1

Experiment [4] has as its system LXRb:RXRa (NR concentration 270 nM, RXRa partner concentration 90 nM). Put shortly:
as §1

The test system of experiment [5] is LXRb homodimer (NR concentration 270 nM). Put shortly: as §1
In experiment [6] the test system is PPARa:RXRa (NR concentration 270 nM, RXRa partner concentration 90 nM). Put shortly:
as §1

In experiment [7] the test system is PPARg:RXRa (NR concentration 180 nM, RXRa partner concentration 90 nM). Put shortly:
as §1

For experiment [8], the system named is PPARg:RXRa 270nM:90nM, anti-RXR (NR concentration 270 nM, RXRa partner concentration 90 nM). Put shortly: as §1
Experiment [9] deals with PPARg:RXRa 30nM:10nM, anti-RXR (NR concentration 30 nM, RXRa partner concentration 10 nM). Put shortly:
as §1

Experiment [10] deals with PPARg:RXRa 90nM:30nM, anti-RXR (NR concentration 90 nM, RXRa partner concentration 30 nM). Put shortly: as §1
In experiment [11] the test system is PPARg:RXRa DBDmut IVT, anti-RXR (DBD mutation: RXRa K156A/R161A, NR concentration 270 nM, RXRa partner concentration 90 nM). Put shortly:
as §1

The test system of experiment [12] is PPARg:RXRa IVT, anti-PPARg (NR concentration 270 nM, RXRa partner concentration 90 nM). Put shortly:
as §1

The subject of experiment [13] is PPARg DBDmut:RXRa IVT, anti-PPARg (DBD mutation: PPARg1 K132A/R137A, NR concentration 270 nM, RXRa partner concentration 90 nM). Put shortly:
as §1

Experiment [14] has as its system PPARg DBDmut IVT, anti-PPARg (DBD mutation: PPARg1 K132A/R137A, NR concentration 270 nM). Put shortly: as §1
Experiment [15] has as its system PPARg homodimer (NR concentration 180 nM). Put shortly: as §1
For experiment [16], the system named is PXR:RXRa (NR concentration 270 nM, RXRa partner concentration 90 nM). Put shortly: as §1
For experiment [17], the system named is PXR homodimer (NR concentration 270 nM). Put shortly:
as §1

The test system of experiment [18] is RARa:RXR (NR concentration 270 nM, RXRa partner concentration 90 nM). Put shortly: as §1
The subject of experiment [19] is RARa homodimer (NR concentration 270 nM). Put shortly: as §1
Experiment [20] has as its system RARb:RXRa (NR concentration 270 nM, RXRa partner concentration 90 nM). Put shortly: as §1

As for CCTTACGGGACACGAGGTTATAGCACGACGAGCG, the PBM binding z-score in experiment [1] is 0.657; in experiment [2] it was 0.725; in experiment [3], 0.391; in [4], 0.535; in experiment [5], -0.204; in [6], 1.27. Besides, the PBM binding z-score in [7] is 1.38; in [8] it was 0.573; in experiment [9], 0.0152; in experiment [10], 0.477; in experiment [11], 0.526; in experiment [12] it was 0.867. The PBM binding z-score in experiment [13] amounted to 0.559; in experiment [14], 0.413; in experiment [15], 0.721; in experiment [16], 0.701; in [17], 0.477; in experiment [18], 0.935. For the same sequence, the PBM binding z-score in [19] stood at 0.721; in [20], 1.11.
As for TATGCTAGGTCAACGATGGTCAGCTAATCTGCTA, the PBM binding z-score in [1] was found to be 3.36; in experiment [2] it was 4.53; in [3], 2.1; in experiment [4], 2.25; in experiment [5], 0.889; in experiment [6], 3.37. Moreover, the PBM binding z-score in [7] came to 2.89; in experiment [8] it was 2.78; in experiment [9], 0.716; in experiment [10], 1.87; in experiment [11], 2.97; in [12], 3.84. The PBM binding z-score in [13] was 1.31; in [14] it was 1.14; in experiment [15], 1.14; in experiment [16], 1.77; in experiment [17] it was -0.438; in experiment [18], 2.6. Besides, the figures for the PBM binding z-score in experiment [19] and in [20] were -0.282 and 3.96, respectively.
With ACTAGCAGGCCAAGTTTGCGTCACTCAAACAAAG, the PBM binding z-score in [1] is -0.42; in experiment [2] it was -0.547; in experiment [3], -0.38; in experiment [4], -0.386; in [5], -0.402; in [6], -0.395. In addition, the PBM binding z-score was -0.346 in experiment [7]; -0.378 in [8]; -0.74 in [9]; -0.227 in experiment [10]; 0.769 in experiment [11]; 0.225 in experiment [12]. Besides, the PBM binding z-score in experiment [13] was 0.102; in experiment [14] it was -0.27; in experiment [15], -0.265; in experiment [16] it was -0.294; in [17], -0.479; in experiment [18], -0.264. Also, the PBM binding z-score is -0.243 in experiment [19] and 0.486 in experiment [20].
Regarding CTACCAAGGTGAACAAGGTCGTTCATTACTATTC, the PBM binding z-score was 2.27 in experiment [1]; 3.01 in experiment [2]; 1.12 in experiment [3]; 2.9 in experiment [4]; 0.239 in [5]; 3.12 in [6]. Besides, the PBM binding z-score amounted to 1.29 in experiment [7]; 1.56 in experiment [8]; 0.212 in experiment [9]; 0.958 in experiment [10]; 4.04 in experiment [11]; 2.99 in [12]. Moreover, the PBM binding z-score was found to be 0.407 in [13]; 0.669 in experiment [14]; 1.03 in [15]; 3.55 in experiment [16]; 3.05 in experiment [17]; 2.7 in experiment [18]. In addition, the figures for the PBM binding z-score in experiment [19] and in [20] were 0.251 and 2.38, respectively.
Turning to TCGAGCAGGTTAGTCGGGGCATTCAGCCAACATA, the PBM binding z-score in [1] is -0.0429; in [2], -0.284; in experiment [3], -0.517; in experiment [4], 0.593; in experiment [5], -0.865; in [6] it was 0.572. The PBM binding z-score in experiment [7] is -0.408; in [8], -0.00465; in [9], 0.101; in experiment [10] it was 0.383; in experiment [11], 0.239; in experiment [12] it was 0.431. The PBM binding z-score in [13] is -0.862; in experiment [14], -0.407; in experiment [15] it was -0.0263; in experiment [16] it was 0.125; in experiment [17], -0.131; in experiment [18], 0.109. Moreover, the values for the PBM binding z-score in experiment [19] and in experiment [20] were -0.676 and 0.557, respectively.
Regarding TAATATAGGTAAAGGTGAAAGTCGAACGATATGA, the PBM binding z-score in [1] is 1.14; in experiment [2], 1.33; in experiment [3], 0.478; in experiment [4], 1.55; in experiment [5], 0.351; in experiment [6], 4.23. The PBM binding z-score in experiment [7] worked out at 6.52; in [8], 6.14; in experiment [9] it was 4.8; in experiment [10] it was 6.35; in experiment [11], 6.04; in [12] it was 6.44. In addition, the PBM binding z-score amounted to 2.33 in [13]; 2.3 in experiment [14]; 2.1 in experiment [15]; 1.02 in [16]; 0.701 in experiment [17]; 1.8 in [18]. The values for the PBM binding z-score in experiment [19] and in experiment [20] were 1.92 and 2.03, respectively.
As for CCTACTGGGCCAAAAAGGTCATTGGTGCCGATAA, the PBM binding z-score was 3.94 in experiment [1]; 4.46 in experiment [2]; 3.31 in [3]; 4.08 in experiment [4]; 0.197 in experiment [5]; 4.67 in [6]. For the same sequence, the PBM binding z-score turned out to be 3.1 in experiment [7]; 4.12 in experiment [8]; 1.19 in experiment [9]; 3.34 in experiment [10]; 3.78 in experiment [11]; 4.13 in [12]. Further, the PBM binding z-score in experiment [13] is -0.644; in experiment [14], -0.94; in [15], 3.28; in experiment [16], 4.9; in experiment [17] it was 5.2; in experiment [18], 5.26. Further, the PBM binding z-score in experiment [19] was found to be 0.489; in experiment [20] it was 4.07.

The values are drawn from the supplement of paper PMC6555819.
